The values below come from PMC4552634, “A New Set of Chemical Starting Points with Plasmodium falciparum Transmission-Blocking Potential for Antimalarial Drug Discovery” (PLoS ONE, 2015).

Among all 13,000 compounds or so, about 3,200 (25%) showed an effect of 50% or more. Some of the results follow.

The test system of this assay is P. falciparum stage V gametocytes. Further details: BacTiter-Glo ATP luminescence viability of purified stage V gametocytes in 384-well plates, per cent inhibition versus DMSO. To be noted: 48 h, 5 µM; inhibitor.
For the compound `COc1cc2cc(Cc3cnc(N)nc3N)ccc2c(OC)c1OC` [TCMDC-138023], the “% Inhibition” value turned out to be -6.286%. Regarding `Cc1cccc2nc(-c3cccc(-c4ccc(CNCc5ccc(S(C)(=O)=O)cc5)cc4)c3)[nH]c12.O=C(O)C(F)(F)F` [TCMDC-132898], the “% Inhibition” value was -16.63%.

`CCCc1cc(C(=O)N[C@@H](Cc2ccccc2)[C@H](O)CNC(C)C)c(F)c(N2CCCC2=O)c1` [TCMDC-135418]: the “% Inhibition” value is reported as 10.92%. Consider `O=C(Nc1cc(Cl)cc(Cl)c1)c1cnn(-c2ccc(F)cc2)c1C1CCNCC1` [TCMDC-124410], for which the “% Inhibition” value is given as 50.02%. As to `CCCCCCn1ccc2c3c(N)nc(N)nc3ccc21` [TCMDC-137994], the “% Inhibition” value is 106.4%. Take `CCCNS(=O)(=O)c1ccc(NC(=O)C(C)Oc2ccc([N+](=O)[O-])cc2)cc1` (stereo not drawn) [TCMDC-125122]: the “% Inhibition” value was determined as 65.91%. Consider `CC(C)(C)NCCN(Cc1ccc(-c2ccc(C(F)(F)F)cc2)cc1)C(=O)Cn1c(CCc2cccc(F)c2F)nc(=O)c2ccccc21` [TCMDC-141080], for which the “% Inhibition” value was found to be 105.1%. Next, `O=C(NCCc1ccc(Cl)c(Cl)c1)C1CCCN(C(=O)c2ccc(O)c(-c3ccc(Cl)c(Cl)c3)c2)C1` (stereo not drawn) [TCMDC-140892]: -3.917%. Next, `COc1ccc(NC(=O)c2ccc3[nH]c(-c4ccc(Cl)cc4)cc3c2)cc1OCCN(C)C` [TCMDC-138706]: -82.62%; `Cn1c(=O)c2nc(-c3ccc(Cl)cc3)nnc2n(CCCC#N)c1=O` [TCMDC-138537]: 18.59%; `Cc1c(C(=O)N2CCCC(C(F)(F)F)C2)sc2cccc(F)c12` (stereo not drawn) [TCMDC-124598]: 6.461%. As to `CCCC(C)N(Cc1ccc(C(C)(C)C)cc1)C(=O)c1cccc(C#N)c1` (stereo not drawn) [TCMDC-139784], the “% Inhibition” value is recorded as -24.96%. With `COc1ccc(C)cc1NC(=O)CSc1nc2cccnc2n1C1CCCCC1` [TCMDC-123649], the “% Inhibition” value stood at 3.671%.

In the case of `Cc1cc(NN=Cc2ccccc2Cl)c2ccccc2n1` [TCMDC-142059], the “% Inhibition” value was -35.38%. On to `CCOc1cc(C(=O)N[C@@H](Cc2ccccc2)[C@H](O)CNCc2cc(OC)cc(OC)c2)cc(N2CCCCS2(=O)=O)c1` [TCMDC-134524], for which the “% Inhibition” value is 22.64%. For the compound `O=C(Nc1ccc(Cl)cc1)N(CC1CC2CCC(C1)N2Cc1ccc(C(F)(F)F)cc1)c1ccc(N2CCOCC2)c(F)c1` (stereo not drawn) [TCMDC-135859], the “% Inhibition” value worked out at 42.25%. Consider `Cc1nc(N=C(N)N)nc2cc3c(cc12)CCC3` [TCMDC-141187], for which the “% Inhibition” value came out at 84.12%. For `Cn1c(NC(=O)C2CCC(CNC(=O)c3ccc(O)c(-c4cccc([N+](=O)[O-])c4)c3)CC2)nc2ccccc21` (stereo not drawn) [TCMDC-140883], the “% Inhibition” value turned out to be 1.197%. As for `CCc1ccccc1N1CCN(CCCC(=O)c2ccc(NC(=O)c3ccc(Cl)cc3)cc2)CC1` [TCMDC-138230], the “% Inhibition” value is given as -10.32%. For `COc1cccc(C2=CC(C)(C)Oc3cc(OCCN(C)C)ccc32)c1` [TCMDC-131403], the “% Inhibition” value was determined as 8.416%. Take `COc1ccc2c(=O)c(-c3ccc(OC(F)(F)F)cc3)c(C)[nH]c2c1` [TCMDC-138811]: the “% Inhibition” value is given as 45.07%. Next, `COc1cccc(OC)c1C(=O)N1CCC2(CC1)C(=O)N(CC(=O)NC1CCCCC1)CN2c1ccccc1` [TCMDC-125168]: -28.41%; `CCOc1ccccc1CNc1nccc(NCc2ccc(Cl)cc2Cl)n1` [TCMDC-135115]: 39.1%. Next, `CN1CCCC(CN2CCN(Cc3ccc(-c4ccc(-c5nc6ccc(F)cc6[nH]5)s4)cc3)CC2)C1` (stereo not drawn) [TCMDC-133892]: 66.7%; `CCCc1cc(Cc2cnc(N)nc2N)cc(CC)c1O` [TCMDC-138059]: -83.65%; `COc1ccccc1CN1CCC(CNC(=O)c2cc(-c3ccc(N(C)C)cc3)cs2)C1.O=C(O)C(F)(F)F` (stereo not drawn) [TCMDC-134451]: 95.05%.

`CCN(CC)c1ccc(C(c2ccc(N(CC)CC)cc2)c2cccc([N+](=O)[O-])c2)cc1` [TCMDC-131244]: the “% Inhibition” value is -3.754%. On to `CC[C@H]1C[N+]2([O-])CC[C@@H]1C[C@H]2[C@H](O)c1cc(-c2ccccc2)nc2ccc(OC)cc12` [TCMDC-141330], for which the “% Inhibition” value is given as 6.04%. On to `COc1cccc(Nc2nc(C)cc(NCc3ccc(-n4ccnc4)cc3)n2)c1` [TCMDC-133450], for which the “% Inhibition” value is reported as 43.61%.

For the compound `COc1cc2nccc(Nc3ccc(OCc4ccc(NC(C)=O)cc4)cc3)c2cc1OC.Cl` [TCMDC-138198], the “% Inhibition” value was -13.16%.

For `CCC[C@@H]([C@@H](CC1CCCCC1)C(=O)NC(C(=O)Nc1nccs1)C(CC)c1ccccc1)N(O)C=O` (stereo partly drawn) [TCMDC-137999], the “% Inhibition” value was -15.87%. For `Cc1ccc(CNC(=O)[C@H](Cc2ccccc2)Nc2cc(C)nc(Nc3ccccc3)n2)cc1` [TCMDC-134858], the “% Inhibition” value is reported as 7.065%. Turning to `CC(=O)Nc1cccc(C(=O)Nc2cccc(-c3cccc(-c4nc5ccccc5[nH]4)c3)c2)c1` [TCMDC-132134], the “% Inhibition” value is on record as -16.76%. Next, `COc1cc(NC(=O)Nc2ccnc3ccccc23)cc(OC)c1` [TCMDC-139446]: 84.12%; `CCCc1ccc(NC(=O)c2ccc(CN3CCCN(Cc4cccc(O)c4)CC3)cc2)cc1` [TCMDC-136421]: 2.458%. With `CN1CCN(CCCN(Cc2cccc(-c3cccc(CNCCc4ccccc4)c3)c2)C(=O)Nc2ccccc2)CC1` [TCMDC-140594], the “% Inhibition” value is recorded as 106.2%.

As to `O=C(NC1CCCCC1)N(Cc1cccc(-c2ccc(CNC3CCCC3)cc2)c1)C1CCN(Cc2ccccc2)CC1` [TCMDC-140631], the “% Inhibition” value is on record as 106.7%. With `CC(=O)N(C)C1CCN(Cc2ccc(-c3cccc(-c4nc5ccc(F)cc5[nH]4)c3)cc2)C1` (stereo not drawn) [TCMDC-133885], the “% Inhibition” value is on record as 25.2%. As for `Cc1ccc2c(OCCN3CCC(Cc4cc5c(cc4F)OCC(=O)N5)CC3)cc(F)cc2n1` [TCMDC-141447], the “% Inhibition” value is on record as -8.259%. Next, `Cc1cccc(C(=O)Nc2ccnc(N(C)C3CCN(CC(C)C)CC3)c2)c1` [TCMDC-135023]: -10.51%; `CC1(C)C2C=C(CN3CCC(NC(=O)Nc4ccc(Cl)c(Cl)c4)CC3)C1CC2` (stereo not drawn) [TCMDC-135871]: 38.53%; `CCNc1cc(C(=O)N[C@@H](Cc2ccccc2)[C@H](O)CNC(C)(C)CCCC(C)C)cc(N2CCCC2=O)c1` [TCMDC-138889]: 7.674%. For `O=C(/C=C/c1ccc(Cl)c(Cl)c1)NC1CCC(CN2CCC(c3nc4ncccc4[nH]3)CC2)CC1` (stereo not drawn) [TCMDC-140264], the “% Inhibition” value came to 5.039%.

With `CN(C)CCCc1cc(NC(=O)Nc2cccc(Cl)c2Cl)ccc1I` [TCMDC-139132], the “% Inhibition” value is listed as -49.28%. Next, `CC1(C)CCNc2cc(NC(=O)c3ccc(-c4ncccc4C(F)(F)F)cc3)ccc21` [TCMDC-133353]: 8.36%; `Cc1cc(N(CCCN(C)C)Cc2cc(F)cc(F)c2)nc(Nc2ccc(Cl)cc2)n1` [TCMDC-132203]: -7.276%. With `O=C(Nc1ccc(Cl)cc1)Nc1cccc(-c2cccc(-c3nc4ccccc4[nH]3)c2)c1` [TCMDC-133178], the “% Inhibition” value came to -4.164%.

On to `CC(C)(C)c1ccc(CN2CCCCC(NC(=O)c3cc(-c4ccccc4Cl)cs3)C2)cc1` (stereo not drawn) [TCMDC-134467], for which the “% Inhibition” value is recorded as -60.63%. As for `Cc1cc2c(cc1C(F)(F)F)N(C(=O)Nc1cc(OCCN(C(C)C)C(C)C)cc(C(F)(F)F)c1)CC2` [TCMDC-140341], the “% Inhibition” value is -56.2%. Regarding `CC[C@H]1CN2CC[C@@H]1C[C@H]2[C@H](O)c1ccnc2ccc(OC)cc12` [TCMDC-142003], the “% Inhibition” value is 82.89%.

`CC1CCC2(CC1)N=C(N)N=C(N)N2OCc1cc2ccccc2c2ccccc12` (stereo not drawn) [TCMDC-131590]: the “% Inhibition” value was 22.45%. In the case of `CCOc1ccc(N2C(N)=NC(N)=NC2(C)C)cc1` [TCMDC-124280], the “% Inhibition” value was 3.734%. Turning to `CCN(CC)CCN(Cc1ccc(-c2ccc(C(F)(F)F)cc2)cc1)C(=O)Cn1c(CCc2ccc(F)c(F)c2F)nc(=O)c2ccc(F)cc21` [TCMDC-141072], the “% Inhibition” value was 19.94%. Next, `COc1ccc(C2NCCc3c2[nH]c2ccccc32)cc1CN1CCN(c2ccc(F)cc2)CC1` (stereo not drawn) [TCMDC-124340]: -3.324%; `CC(C)CCNC(=O)C1Cc2c([nH]c3ccc(Br)cc23)C2(CCN(CCc3ccccc3)CC2)N1` (stereo not drawn) [TCMDC-141179]: 47.91%; `CS(=O)(=O)c1ccc(CCNCc2ccc(-c3ccc(CN(C(=O)C4CC(=O)c5ccccc54)C4Cc5ccccc5C4)cc3)nc2)cc1` (stereo not drawn) [TCMDC-141509]: 97.27%. Consider `NC(=O)C1CCN(Cc2cccc(-c3cccc(-c4nc5ccc(F)cc5[nH]4)c3)c2)CC1` [TCMDC-132686], for which the “% Inhibition” value is -35.6%. Next, `Fc1cccc(Nc2nc(NCCc3ccc(Cl)cc3)nc(Nc3cccc(F)c3)n2)c1` [TCMDC-135141]: 40.3%.

In the case of `OC1CCCN(Cc2ccc(-c3cccc(-c4nc5ccc(F)cc5[nH]4)c3)cc2)C1` (stereo not drawn) [TCMDC-133815], the “% Inhibition” value is -14.67%. Turning to `CC1(C)CC(=O)c2c(O)cc(OCc3ccncc3)cc2O1` [TCMDC-131348], the “% Inhibition” value stood at -21.15%.

On to `O=C(Nc1cccc(CN2CCN(C(=O)c3cccs3)CC2)c1)c1cccs1` [TCMDC-136329], for which the “% Inhibition” value is reported as 33.24%. With `CN(C)S(=O)(=O)c1ccc(C(=O)N(c2nc(-c3ccccc3)cs2)C2CCCCC2)cc1` [TCMDC-123561], the “% Inhibition” value is given as -34.43%. Turning to `Cc1cccc(-c2nn(-c3ccccc3)c3[nH]c(=O)c(CNC4CCCC4)cc23)c1` [TCMDC-136663], the “% Inhibition” value was found to be 9.349%. Take `COc1ccc(Nc2nccc(-c3ccc4ccnc(NCCCCN)c4c3)n2)cc1` [TCMDC-136642]: the “% Inhibition” value is recorded as 94.8%. As for `O=C(/C=C/c1ccc(Cl)c(Cl)c1)NCC(CCCN1CCC(c2c[nH]c3ccccc23)CC1)c1ccccc1` (stereo not drawn) [TCMDC-139506], the “% Inhibition” value came to -7.536%. With `COc1ccc(CN2CCN(CCOC(c3ccccc3)c3ccccc3)CC2)c(O)c1` [TCMDC-135693], the “% Inhibition” value is recorded as 26.17%.

Regarding `COc1ccc(CCN(C)CCOc2ccc(NC(=O)c3cccc4cc5ccccc5nc34)cc2)cc1OC` [TCMDC-132112], the “% Inhibition” value was -28.68%. Next, `COc1ccc2nc(-c3cccc(C)n3)nc(Nc3ccncc3)c2c1` [TCMDC-134670]: 106.1%. Next, `COc1ccc(-c2cnc3[nH]cc(-c4ccncc4)c3c2)cc1OC` [TCMDC-135853]: 140.3%; `Fc1ccc2nc(-c3ccc(-c4ccc(CNCc5ccccc5)cc4)cc3)[nH]c2c1` [TCMDC-132706]: -8.739%.

Take `CNCc1ccc2nc(-c3coc(Cc4cc(Cl)ccc4OCC(C)C)n3)[nH]c2c1` [TCMDC-136808]: the “% Inhibition” value is 13.07%. As for `O=C(CN1CCN(C(C(=O)Nc2cc(C(F)(F)F)ccc2Cl)c2ccccc2)CC1)NC1CC1` (stereo not drawn) [TCMDC-125267], the “% Inhibition” value was found to be 8.518%.

As usually defined, the % Inhibition is the drop in the measured response relative to a control, in per cent.
